Results published in PubChem BioAssay (NCI).
Compounds without any hit were thinned out: in the full panel of roughly 83,000, 20% have a hit.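 Values shown are percent growth following 48 h exposure of cells in 96-well plates to a single concentration of compound; below 10 was considered active.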 Active and inactive are the calls of the source.

How the values were obtained:
Experiment in all cases: NCI-60 one-dose screen, 48 h (100 = growth as untreated, 0 = no growth, -100 = all killed)
[1] = tested on: EKVX NSCLC; details: 10 µM unless noted
[2] = tested on: SN12C renal; details: 10 µM unless noted
[3] = tested on: UO-31 renal; details: 10 µM unless noted
[4] = tested on: TK-10 renal; details: 10 µM unless noted
[5] = tested on: ACHN renal; details: 10 µM unless noted
[6] = tested on: CAKI-1 renal; details: 10 µM
[7] = tested on: CCRF-CEM leukemia; details: 10 µM unless noted
[8] = tested on: MOLT-4 leukemia; details: 10 µM unless noted
[9] = tested on: SR leukemia; details: 10 µM unless noted
[10] = tested on: RPMI-8226 leukemia; details: 10 µM unless noted
[11] = tested on: OVCAR-8 ovarian; details: 10 µM unless noted
[12] = tested on: OVCAR-5 ovarian; details: 10 µM unless noted
[13] = tested on: OVCAR-4 ovarian; details: 10 µM unless noted
[14] = tested on: SK-OV-3 ovarian; details: 10 µM unless noted
[15] = tested on: IGROV1 ovarian; details: 10 µM unless noted
[16] = tested on: HS 578T breast; details: 10 µM unless noted
[17] = tested on: NCI/ADR-RES ovarian; details: 10 µM unless noted
[18] = tested on: A498 renal; details: 10 µM unless noted
[19] = tested on: OVCAR-3 ovarian; details: 10 µM unless noted

Measured: growth

COc1ccc(-c2nc3cc(Cl)c(Cl)cc3n2CC(=O)N=Nc2c(O)[nH]c3ccc(Br)cc23)cc1
active: [1] 4.81% | [2] -20.1% | [3] -34.9% | [4] 6.26% | [5] -83% | [6] -76.8% | [12] -5.99% | [13] -43.9% | [15] -37.9% | [16] -8.55% | [17] -1.87%
inactive: [7] 39% | [8] 36.4% | [9] 36.4% | [10] 31.8% | [11] 12% | [14] 13.5%

CN1C(=O)/C(=C/C=C/c2ccco2)SC1=S
inactive: [1] 87.2% | [2] 84.6% | [3] 58.3% | [4] 113% | [5] 75.7% | [6] 95.2% | [7] 60.8% | [8] 90.3% | [9] 79.6% | [10] 64.4% | [11] 71.1% | [12] 87.5% | [13] 96.1% | [14] 98.9% | [15] 54.3% | [17] 75.6%

COc1ccc(C2C(C#N)=C(N)Oc3c2sc2ccc(C)cc32)cc1 (stereo not given)
active: [16] 3.28%
inactive: [1] 53.4% | [2] 34.9% | [3] 41.7% | [4] 81.4% | [5] 44.9% | [6] 32.1% | [7] 26.4% | [8] 45% | [9] 25.7% | [10] 36.5% | [11] 56% | [12] 51.4% | [13] 63% | [14] 41.2% | [15] 39.8% | [17] 23.6%

C(=C(\C1=NCCN1)n1cnc2ccccc21)/c1cccc2ccccc12
inactive: [1] 87.2% | [2] 85.4% | [3] 62.2% | [4] 90.9% | [5] 87.2% | [6] 68.7% | [7] 91.1% | [8] 93.2% | [9] 84.7% | [10] 87.2% | [11] 95.8% | [12] 81.4% | [13] 93.3% | [14] 89% | [15] 89.7% | [16] 92.9% | [17] 96.8%

CCOC(=O)CC(=O)CSC1=NC2C(NN1)N(C)C(=O)N2C (stereo not given)
inactive: [1] 56.2% | [2] 91.6% | [3] 57.2% | [4] 104% | [5] 82.6% | [6] 88.5% | [18] 118% | [10] 56% | [11] 66.8% | [12] 88.6% | [13] 88.9% | [14] 114% | [15] 91.2% | [16] 94.4% | [17] 80.1%

O=C(COc1ccc(C2SCC(=O)N2c2ccccc2)cc1)c1ccccc1 (stereo not given)
inactive: [1] 81.2% | [2] 92.3% | [3] 78.5% | [4] 124% | [5] 92.5% | [6] 79.2% | [7] 98.9% | [8] 88.8% | [9] 91.5% | [10] 91.9% | [11] 94.1% | [12] 104% | [13] 107% | [14] 111% | [15] 96.4% | [19] 116% | [16] 94.1% | [17] 96.5%

Nc1nc(-c2cccc([N+](=O)[O-])c2)c(N=Nc2ccccc2Cl)s1
inactive: [1] 79.6% | [2] 73.7% | [3] 63.8% | [4] 85.7% | [5] 63.2% | [6] 28.8% | [7] 66.8% | [8] 68.7% | [9] 59.1% | [10] 68.5% | [11] 56.8% | [12] 93.7% | [13] 63.1% | [14] 99.5% | [15] 74.8% | [16] 56.8% | [17] 59.9%

Cc1ccc(-c2cc3nc(C(Cl)Cl)nc(-c4ccccc4)n3n2)cc1
inactive: [1] 99.6% | [2] 107% | [3] 91.8% | [4] 108% | [5] 47.5% | [6] 72.7% | [7] 101% | [8] 97% | [9] 85.3% | [10] 82.5% | [11] 92.9% | [12] 103% | [13] 103% | [14] 97.9% | [15] 94.3% | [16] 109% | [17] 79.5%

C/C(=N\NC(=O)CSc1nc2sc3c(c2c(=O)n1-c1ccccc1)CCC(C)C3)c1ccc(Cl)cc1 (stereo not given)
inactive: [1] 31.5% | [2] 29.2% | [3] 17% | [4] 32.8% | [5] 13.4% | [6] 12.8% | [7] 12.6% | [8] 14% | [10] 24.9% | [11] 18.8% | [12] 50% | [13] 29.3% | [14] 57.4% | [15] 19.2% | [16] 61.9% | [17] 12.4%
active: [9] 6.22%

COc1cccc(/C=C/C(=O)c2ccc(NC(=O)COc3cccc4cccnc34)cc2)c1
inactive: [1] 93.2% | [2] 95.4% | [3] 82.8% | [4] 109% | [5] 101% | [6] 92.1% | [7] 95.3% | [8] 88.9% | [9] 74.6% | [10] 73.4% | [11] 98.1% | [12] 103% | [13] 101% | [14] 104% | [15] 100% | [19] 102% | [16] 100% | [17] 90.8%

Cc1nc(-c2cc3ccccc3c(N3CCN(C)CC3)n2)cs1
inactive: [1] 96.3% | [2] 90% | [3] 67% | [4] 98.2% | [5] 94% | [6] 72.1% | [7] 103% | [8] 98% | [9] 102% | [10] 99.2% | [11] 98.8% | [12] 104% | [13] 102% | [14] 97.1% | [15] 97.3% | [16] 85.5% | [17] 94.3%

CN1CCN(Cc2ccc(NC(=O)c3cncc(C#Cc4cnc5ccc(NC6CCOCC6)nn45)c3)cc2C(F)(F)F)CC1
active: [1] -4.66% | [2] 1.01% | [3] -43.7% | [4] -11.7% | [5] -95.5% | [6] -46.9% | [7] 3.15% | [8] 5.18% | [10] -34.1% | [11] -52.4% | [12] 0.169% | [14] -22.9% | [15] -21% | [17] 7.41%

C=CCn1c(SCC(=O)c2ccc(OC)cc2)nnc1-c1ccc(OC)cc1
inactive: [1] 96.4% | [2] 97.6% | [3] 92.1% | [4] 105% | [5] 104% | [6] 88.3% | [7] 107% | [8] 96.1% | [10] 98.4% | [11] 99.9% | [12] 96.7% | [13] 98% | [15] 103% | [16] 103% | [17] 94.9%

Cc1cn(-c2cc(NC(=O)c3cncc(C#Cc4cnc5ccc(OCCCS(C)(=O)=O)nn45)c3)cc(C(F)(F)F)c2)cn1
active: [8] 9.79% | [9] 2.78% | [16] -3.18%
inactive: [1] 16% | [2] 16.7% | [3] 38.3% | [4] 33.8% | [5] 56.2% | [6] 37.4% | [10] 39.5% | [11] 15.4% | [12] 22.6% | [13] 58.4% | [14] 104% | [15] 14.4% | [17] 89.6%

O=C(CN1CCN(c2cc(=O)n(-c3ccccc3)c3ccccc23)CC1)Nc1ccc([N+](=O)[O-])cc1
inactive: [1] 88.7% | [2] 87.2% | [3] 62% | [4] 93.3% | [6] 98.1% | [18] 88.2% | [7] 98% | [8] 90% | [9] 88.6% | [11] 91.3% | [12] 98.7% | [13] 65.9% | [14] 99.3% | [15] 84.3% | [19] 90.9% | [17] 91.1%

COc1cc2c3c(n(CCCN4CCCC4)c(=O)c2cc1OC)-c1cc2c(cc1C3=O)OCO2
inactive: [2] 11.8% | [3] 40.4% | [6] 55.3% | [18] 80.2% | [14] 53.7% | [16] 88.6%
active: [1] -55.3% | [4] -86% | [7] -11.9% | [10] -41.2% | [11] -65.3% | [12] -73.1% | [13] -59.2% | [15] -70.9% | [17] -39.6%

CSc1nccc(-c2c(-c3ccc(F)c(OCc4ccc(F)cc4)c3)nc3sccn23)n1
inactive: [1] 89.8% | [2] 74% | [3] 53.7% | [4] 70% | [6] 68% | [18] 46.5% | [7] 81.8% | [8] 45.1% | [9] 73.4% | [10] 53.2% | [11] 84.4% | [12] 95.4% | [13] 61.8% | [14] 71.4% | [15] 55.8% | [16] 88.2% | [17] 73.6%

N#C/C(=C\c1ccc(N2CCCCC2)cc1)C(=O)Nc1sc2c(c1C#N)CCC2
inactive: [1] 98.4% | [2] 88.9% | [3] 91.2% | [4] 108% | [5] 72.5% | [6] 84.8% | [8] 104% | [9] 97.6% | [10] 69.3% | [11] 99.8% | [12] 93.7% | [13] 84.5% | [15] 102% | [16] 99.3% | [17] 95.7%
active: [7] -4.06%
